# Source: PubChem BioAssay (NCATS)
# Records with an inconclusive call do not appear. Calls of active or inactive are those of the source.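 How the source made its calls: active means dose-dependent loss of cell ATP signal giving a full or clear fitted curve, ranked by lower potency value; inconclusive means weak partial curve or response only at the top dose; inactive means no loss of viability signal.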
# Assay: Cell Viability - Jurkat (AID 426);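 further: cells exposed to compound for 40 hours at 37 °C before ATP read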
# Details: qHTS
# Source text: NIH Chemical Genomics Center [NCGC]
# NIH Molecular Libraries Screening Centers Network [MLSCN]
# National Institutes of Environmental Health Sciences [NIEHS]
# National Toxicology Program [NTP]
# We have developed a 1536-well cell-based assay for quantitative high throughput screening (qHTS) against a number of cell lines to determine in vitro cytotoxicity of small molecules. This particular assay uses the Jurkat cell line (Clone E6-1) which is derived from the human T cell leukemia.
# NCGC Assay Protocol Summary:
# The CellTiter-Glo luminescent cell viability assay (Promega) is a homogeneous method to measure the number of viable cells in culture. The end point readout of this assay is based on quantitation of intracellular ATP, an indicator of metabolic activity, using the luciferase reaction. Luciferase catalyzes the oxidation of beetle Luciferin to oxyluciferin and light in the presence of ATP. The luminescent signal is proportional to amount of ATP present.
# Using the CellTiter-Glo luminescent cell viability assay, the amount of cellular ATP was measured in the Jurkat cell line with complete culture medium following compound treatment for 40 hours. The assay was performed in opaque white Kalypsys 1536-well plates. In the screen, tamoxifen and doxorubicin were used as positive controls. Library compounds were measured for their ability to cause acute toxicity in the cell line, as reflected by a decrease in intracellular ATP levels, in a concentration-dependent manner. […] AC50 values were determined from concentration-response data modeled with the standard Hill equation.
# qHTS protocol for CellTiter Glo Jurkat cellular assay
# [Step] [Parameter] [Value] [Description]
# 1. Reagent; 5 uL; 5000 Jurkat cells/well
# 3. Controls; 23 nL; Tamoxifen 0.34 uM to 100 uM & Doxorubicin 0.02 nM to 100 uM
# 4. Time; 40 hr; 37 °C incubation
# 5. Reagent; 5 uL; CellTiter Glo reagent
# 6. Time; 20 min; Room Temperature
# 7. Detection; Luminescence; Viewlux plate reader
# Keywords: cell viability, cytotoxicity, Jurkat cell line, luminescence, NTPHTS, NTPHTS_NCGC, NIEHS, EPA, DSSTox, MLSMR, MLSCN, NIH Roadmap, qHTS, NCGC
# Potency means the concentration at half of the fitted maximal effect.
row,Structure (SMILES),Potency
1,CC/C=C1/OC(=O)c2ccccc21,> 92 µM (inactive)
2,Nc1cccc2c(=O)[nH][nH]c(=O)c12,> 92 µM (inactive)
3,CC/C(C)=N/O,> 92 µM (inactive)
4,O=C(O)c1ccccc1C(=O)O,> 92 µM (inactive)
5,C1CCOC1,> 92 µM (inactive)
6,O=C(O)c1ccc(Cl)c(Cl)c1,> 92 µM (inactive)
7,C1CCC2OC2C1 (stereo not given),> 92 µM (inactive)
8,CC1(N)CCC(C(C)(C)N)CC1 (stereo not given),> 92 µM (inactive)
9,O=[N+]([O-])c1ccc(CCO)cc1,> 92 µM (inactive)
10,CCC(=O)/C=C/C1C(C)=CCCC1(C)C (stereo not given),> 92 µM (inactive)
11,O=CNc1ccccc1,> 92 µM (inactive)
12,CC(C)CO,> 92 µM (inactive)
13,CC(C)(O)CCC(C)(C)O,> 92 µM (inactive)
14,Clc1ccccn1,> 92 µM (inactive)
15,CN(C)CCCCl,> 92 µM (inactive)
16,CC(C)N(C)C,> 92 µM (inactive)
17,Cc1cccc2ccccc12,> 92 µM (inactive)
18,C=C(C)C(N)=O,> 92 µM (inactive)
19,CCCCCCCCCCCCOCC1CO1 (stereo not given),> 92 µM (inactive)
20,O=[N+]([O-])c1ccc2nc[nH]c2c1,> 92 µM (inactive)

row,Structure (SMILES),Potency
1,CCC(C)(C)C,> 92 µM (inactive)
2,CCCCOCCOCCOCCCC,> 92 µM (inactive)
3,Nc1cccc([N+](=O)[O-])c1,> 92 µM (inactive)
4,C[C@@H]1O[C@@H](O[C@@H]2[C@@H](O)[C@H](OCCc3ccc(O)c(O)c3)O[C@H](CO[C@@H]3O[C@H](CO)[C@@H](O)[C@H](O)[C@H]3O)[C@H]2OC(=O)/C=C/c2ccc(O)c(O)c2)[C@H](O)[C@H](O)[C@H]1O,> 92 µM (inactive)
5,CC(CCl)OC(C)CCl (stereo not given),> 92 µM (inactive)
6,Cc1ccc(CO)cc1,> 92 µM (inactive)
7,CC(C=O)Cc1ccc(C(C)(C)C)cc1 (stereo not given),> 92 µM (inactive)
8,Cc1cccc(C(=O)O)c1,> 92 µM (inactive)
9,BrC/C=C/CBr,> 92 µM (inactive)
10,Oc1c(Cl)ccc(Cl)c1Cl,> 92 µM (inactive)
11,O=C(O)CCSSCCC(=O)O,> 92 µM (inactive)
12,Nc1ccc(Cl)cc1[N+](=O)[O-],> 92 µM (inactive)
13,C=Cc1ccccc1C=C,> 92 µM (inactive)
14,CC(=O)OC(C)=O,> 92 µM (inactive)
15,CC(=O)c1nccs1,> 92 µM (inactive)
16,Cc1ccc(Br)cc1,> 92 µM (inactive)
17,c1ccc2[nH]cnc2c1,> 92 µM (inactive)
18,Nc1cc(Cl)c([N+](=O)[O-])cc1O,> 92 µM (inactive)
19,Cc1ccccc1C#N,> 92 µM (inactive)
20,O=C(O)c1ccccc1[N+](=O)[O-],> 92 µM (inactive)
